We go through 20 molecules from paper PMC4552634, “A New Set of Chemical Starting Points with Plasmodium falciparum Transmission-Blocking Potential for Antimalarial Drug Discovery” (PLoS ONE, 2015).

Screen size: about 13,000 compounds; about 3,200 (25%) showed an effect of 50% or more. This is one part of the list. Peptide text beside a SMILES is read from it. * marks the point of attachment. Boc = CC(C)(C)OC(=O)*

For the experiment, the system named is P. falciparum stage V gametocytes. More on the design: BacTiter-Glo ATP luminescence viability of purified stage V gametocytes in 384-well plates, per cent inhibition versus DMSO. The conditions noted are these: 48 h, 5 µM; inhibitor.
Consider `COC(=O)CC[C@H](NC(=O)[C@H](C)NC(=O)OC(C)(C)C)C(=O)OC` [TCMDC-131388] (Boc-Ala-Glu(OMe)-OMe), for which the % Inhibition (usually the relative decrease from the control value, in per cent) was -20.52%. For `O=C(Nc1cccc(-c2cccc(-c3nc4ccccc4[nH]3)c2)c1)Nc1ccc(F)c(F)c1F` [TCMDC-133226], the “% Inhibition” value is recorded as -1.107%.

For `CCC[C@@H]([C@@H](CC(C)C)C(=O)N[C@@H](CCCCNC(=O)OCc1ccccc1)C(=O)Nc1ncccn1)N(O)C=O` [TCMDC-137323], the “% Inhibition” value turned out to be 42.47%. On to `COCCOc1cccc(CN2CCC(c3cc4nc(C)cc(C(F)(F)F)n4n3)C2)c1` (stereo not drawn) [TCMDC-134506], for which the “% Inhibition” value was -5.307%.

Consider `COc1cccc2c1CCN(CCN1CCC(CNC(=O)c3ccc(-c4ccc(C#N)cc4)cc3)CC1)C2` [TCMDC-134140], for which the “% Inhibition” value is recorded as 16.45%.

Take `Cn1cc(C2CCN(CCCCNC(=O)c3ccc(-c4ccc(C(F)(F)F)cc4)c(CO)c3)CC2)c2ccccc21` [TCMDC-138748]: the “% Inhibition” value was found to be 65.02%.

On to `COc1ccc(-c2cccc(NC(=O)c3cccc(Cl)c3)c2)cc1CN1CCC(O)CC1` [TCMDC-132618], for which the “% Inhibition” value was 87.3%.

For the molecule `CCC(=O)c1c(C)n(-c2ncnc3c2nc(C)n3-c2ccc(C)cc2C)c2ccccc12` [TCMDC-136513], the “% Inhibition” value came out at 51.77%. The same measure for `CCCCN1CCN(Cc2cccc(NC(=O)c3ccc(Cl)c(Cl)c3)c2)CC1` [TCMDC-134615]: -27.06%; for `O=[N+]([O-])c1ccccc1/C=N/Nc1ccnc2ccc(C(F)(F)F)cc12` [TCMDC-142044]: -33.57%. As to `CCOc1ccc(-c2n[nH]c(C(F)(F)F)c2-c2ccccc2OC)c(O)c1` [TCMDC-124564], the “% Inhibition” value stood at -16.08%.

As to `Oc1ccc(CCNc2nc(NCc3ccccc3-c3ccccc3)nc(N3CCCNCC3)n2)cc1` [TCMDC-133386], the “% Inhibition” value is given as 28.34%. Consider `CCCNCc1ccc(-c2ccc(CN(Cc3ccc4c(c3)OCO4)C(=O)Cc3cccnc3)cc2)nc1` [TCMDC-141529], for which the “% Inhibition” value came to 106.5%. On to `CN(C)CCC1CCN(CCS(=O)(=O)c2cccc(Nc3ncc(-c4cccc(F)c4)cn3)c2)CC1` [TCMDC-134374], for which the “% Inhibition” value was 1.071%.

As for `Cc1ccc(CNC(=O)c2cnc(N3CCN(c4ccncc4)CC3)c(Cl)c2)cc1` [TCMDC-134626], the “% Inhibition” value was 3.173%. `Cc1[nH]c2ccc([N+](=O)[O-])cc2c1C1=CCN(C)CC1` [TCMDC-139186]: the “% Inhibition” value is recorded as -16.2%. `CCOc1ccc2nc(NC(=O)c3csnn3)sc2c1` [TCMDC-125075]: the “% Inhibition” value is on record as 43.02%. The same measure for `Cc1cc(Cl)c(S(=O)(=O)N(C)c2ccccc2)cc1OCC(=O)NC1CCCCC1` [TCMDC-124368]: -27.39%. Take `COc1ccccc1CCC(C)(C)NC(=O)CC(CCc1ccccc1)Nc1ccc(C#N)c2ccccc12` (centres unmarked) [TCMDC-132307]: the “% Inhibition” value came to 13.06%. Consider `Oc1ccc(CCNc2nc(NCc3ccccc3-c3ccc(F)cc3)nc(N3CCNCC3)n2)cc1` [TCMDC-133783], for which the “% Inhibition” value is given as 11.92%.
